# The supplement of paper PMC10681739
# Tests used:
# ETS1 = biological target: T1, ETS1 (UniProt P14921); assay: ETS1 binding intensity (PBM fluorescence), ETS1 alone (arbitrary fluorescence units); higher = stronger binding; settings: ETS1 concentration 1 nM; RUNX1 concentration 0 nM
# T1 sequence: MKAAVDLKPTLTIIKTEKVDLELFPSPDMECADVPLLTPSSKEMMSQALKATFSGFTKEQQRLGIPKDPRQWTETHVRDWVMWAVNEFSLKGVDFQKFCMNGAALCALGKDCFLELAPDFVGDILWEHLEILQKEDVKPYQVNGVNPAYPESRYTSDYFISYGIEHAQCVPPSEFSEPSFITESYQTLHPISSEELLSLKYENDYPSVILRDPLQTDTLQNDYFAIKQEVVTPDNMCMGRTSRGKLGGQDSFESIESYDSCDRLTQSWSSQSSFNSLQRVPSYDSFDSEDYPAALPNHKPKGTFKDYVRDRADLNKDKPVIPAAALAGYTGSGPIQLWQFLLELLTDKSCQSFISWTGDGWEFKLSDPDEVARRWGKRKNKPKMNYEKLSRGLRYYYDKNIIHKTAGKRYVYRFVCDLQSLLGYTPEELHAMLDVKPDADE
# RUNX1 [1] = biological target: RUNX1 (UniProt Q01196); assay: RUNX1 binding intensity (PBM fluorescence) in presence of ETS1, normalised to RUNX1-only experiment (arbitrary fluorescence units); higher = stronger binding; settings: RUNX1 concentration 2 nM; ETS1 concentration 25 nM
# Description: (§1)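 Cooperative gcPBM on 36-bp genomic probes with neighbouring ETS1 and RUNX1 sites. Recombinant human RUNX1 (2 nM) was incubated alone or with ETS1 (25 nM) and detected with anti-RUNX1 antibody plus Alexa488 secondary. Values are medians over 4 replicate spots; the RUNX1+ETS1 data were normalised to the RUNX1-only data. The probes sit in constant array flanks that are not printed.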
# RUNX1 [2] = biological target: RUNX1 (UniProt Q01196); assay: RUNX1 binding intensity (PBM fluorescence), RUNX1 alone (arbitrary fluorescence units); higher = stronger binding; settings: RUNX1 concentration 2 nM; ETS1 concentration 0 nM
# Description: as §1
# 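For RUNX1 binding intensity (PBM fluorescence) in presence of ETS1, normalised to RUNX1-only experiment in this document: Full-length recombinant human ETS1 or RUNX1 bound to double-stranded 36-bp genomic probes on microarrays, detected by protein-specific primary antibody and Alexa488 secondary, spot fluorescence as median of four replicate spots.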
# 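For RUNX1 binding intensity (PBM fluorescence), RUNX1 alone in this document: Full-length recombinant human RUNX1 bound to double-stranded 36-bp genomic probes on a high-density microarray, scored as Alexa488 fluorescence per spot via anti-RUNX1 antibody, median of four replicate spots.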
# RUNX1, sequence (Q01196 whole entry): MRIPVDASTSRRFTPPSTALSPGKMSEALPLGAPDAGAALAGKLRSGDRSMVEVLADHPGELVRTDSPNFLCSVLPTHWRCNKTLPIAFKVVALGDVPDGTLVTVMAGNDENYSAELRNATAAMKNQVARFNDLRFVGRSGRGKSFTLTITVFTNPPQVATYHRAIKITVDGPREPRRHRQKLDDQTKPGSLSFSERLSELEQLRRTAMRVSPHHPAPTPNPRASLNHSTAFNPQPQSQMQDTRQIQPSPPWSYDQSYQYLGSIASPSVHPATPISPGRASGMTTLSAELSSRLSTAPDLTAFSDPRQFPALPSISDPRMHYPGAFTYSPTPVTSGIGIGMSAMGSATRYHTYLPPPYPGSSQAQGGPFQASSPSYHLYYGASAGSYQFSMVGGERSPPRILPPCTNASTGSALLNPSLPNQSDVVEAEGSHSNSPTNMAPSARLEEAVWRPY
Sequence,ETS1 binding intensity (ETS1),RUNX1 binding intensity (RUNX1 [1]),RUNX1 binding intensity (RUNX1 [2])
GCAGTGCAGGAAGTGCTTTGTGTGGTACAATCCCAA,1920,1030,
AAGAACCTAGAGGATGTGTGGTTTTATGTGCAGGGT,710,1150,
CCCTGAGCACTTCCCCGTAAGGCTGCGGTGCACGGG,337,844,
AAACCAGAGGAAGTGGATTCCAACCACAAACCTCAC,750,2100,1080
CACTTCCTCCTCGGGGGCCTCAGAAAACCACAGGGC,413,2790,
AAAGAACTTCCTGAGGTGCTTGAGGTTAGGCTATGG,487,1660,
CCCCTACTTCCCTTTTTGCTGGGCCGCAGTTTCGGT,,2220,
CTCACAGAGCAAGTAGGATGTGGTTTCCAGGGGCTG,781,1180,800
GCCATCCAGGAAGTACAGACTCCCTGACCGCACTGA,1030,2110,
CTCCGCCTTTCACTTCCTAGTAACCGCCCTCCCTTG,522,2400,
TAGCCACGAACCGGAAACGTTAAACCACAGCTCCGT,9650,5730,
CACTTCCTGTCAAAGCCAGTTCCTTAACCGCTTAGG,1610,2930,
GCCCCAGCCCCCGGATGTGGTGACAGAATCGATACT,3220,4060,
AGTTACAGTAAAGGATGTGGTGAAACAGATGTTTAT,847,923,
ACTCCAGAGGAAGTGGCAAGACGAGCGCGGTAACGG,1080,1330,
CCCGGCCACTTCCGCCTATTGCGGGCGTCGGCTAGG,1440,4310,745
GCACTGTAGGCAGGATGTGGGCAGGGGAAACTCAGG,3720,2870,827
CCCAGAGCTTCCGATTGGCTCTTCTGTGGTGGCGGG,,1170,
AGAGCCACATCCCGCGCAGAGGACCGCGGCGACCGG,,927,
TTACCCCGGCGGAACGGAGGCCTGCGGTCGCGGCGG,,1210,
AAGACACCAACGCTCGGAAACCGCCAGACACCAACG,,916,
CACTTCCTATCGCTACATAACAAATTACCACAGACT,451,6310,
ACCAGAACTAAAGCGGATAGCGGTTAGAAACGCCCA,,952,
GCGGCTTTGTACGGAAACCCACACACATTGTTATTT,,1020,
TTCAACAGGATATTGCTTTGTTACCACAGGCCCTTT,1590,1490,

Sequence,ETS1 binding intensity (ETS1),RUNX1 binding intensity (RUNX1 [1]),RUNX1 binding intensity (RUNX1 [2])
CCCTACCTCTCCTTCCTGCCACAAGGGAAAGTCACT,508,2550,
ACAATAACAGGAAGTGGTGGGGACTGCGGTGACCTG,4750,3340,
GCCGCTGCCTCTTCCTGTGTGGTTTTTCAGGGCTTA,651,2920,
CCTGCGGATCACGGAAGTGGCTGCGGTCGGCGCCAT,2160,4890,1360
GGTTCATTTCCTTTTCCTCCTTGTGGTATAAAAGAG,697,2890,
AGCGCCGGAAGTGTGTCTGCGTAAAACTGCGGCTCG,3490,1520,
CGGCGCGGCGGACGTTGCTGCGGTAGGACGTGCCCG,,875,
AGCTCTAAGGTTCCGCCTGCGGGCAGCAAGCGGAGG,,902,
CCACCATCTTTCCGGCTCCCTCGCGACCACCACGAC,,1970,
GCTCCTCCCGGATATAAAGCCCCAAACCACGCCACT,724,1410,
ACGGTGCGTTTCCCCAACTACACCGCACGTCACGGA,,827,
GTAGGGAAGACGGGATGTGGGTTTTCAGCCGTGGCC,1220,2520,
GGGCGGAAGGGGTTCGCACGCCAAGAACCGCCATGC,,683,
CACTCCCCGAATCCGGTCTGCGGCGCGCTCGGGGCC,,1250,
GGAAAAGGAAGTGGCTTTGACTTGCGGGCAGGGAGA,1020,2560,733
CCTTCCTTCCGGGGTCGGCCCCGCCCGCAAGCGCCG,441,3960,1180
GTTGAGTTCCGGGGGAGGTTGAGTTCCTGCGGTCAA,397,2450,1220
GACAAAACACAGAAAGGAAGTGGTCAACTATTGCAC,2510,1600,835
CCCGCTCACGCCGGAAGTGGTTTGCGTTTTCAAGAT,14400,7390,741
GTGGCGAAAGTGCGGATGCGAAACCGCTGGCTCGGC,587,881,782
CACCTCGGGGGTTTCCGGTCCGTGGTTAGCTCCTTC,2600,2930,1030
TGAAGTACTAGTCAAGGATGTGGTTTTACATAGCAG,586,1340,923
TCCTAAAGCAGGAAATAGTGAGGCTACCGCAGTGTC,4180,1090,713
CTCAGGGTACCAGGATGTGGTTTAGCTTAGGGGTGG,1840,2310,980
GTTAGCGTGATCGGAGGATGTGGTTTTCCTCCCTCT,1440,1930,942

Sequence,ETS1 binding intensity (ETS1),RUNX1 binding intensity (RUNX1 [1]),RUNX1 binding intensity (RUNX1 [2])
GCGCCCTCCAGGAAACGCCGCGGTTTACTGTCTGCC,1120,1910,912
CAGGAGCAGTGTAGAGGAAGTGGTTTCCATCACGGA,2630,1410,862
TGAGCCTTGGAAGGAAATGATTCACCACAATACTGT,741,867,831
ACTTACAAAGGAAGTGACAGAACCACAGAAAAGACC,1230,1240,732
ACTGGCTTCACTTCCTCCGCGGTTCCTCGGAGCCGC,497,1730,917
CGTTTCCTGTCTGGGACTGCGCCCACGCGGTCACGT,725,2450,966
ACCTTGCCTAGAGGAAGTGGTTTTTCGAATCTGAGT,2070,1540,739
GAACCACTTCCCTGAAACCATTTACCACATAAATCT,383,2470,1510
TGCAGTCGTGAAAAAGGAAGTGGTTAAAGTGGCTAC,3680,1600,753
CATGGGGAGGAGGAAGTGGTGGCGGCCGCAGGCCAG,1040,1070,799
AATGAAGGAGGGGCAGGATGTGGTCTTGGTGAATCA,2520,1440,746
AACTGGGCGGAAAGAACGGCTAACCGCAAGCTGCCG,429,23900,11800
CAGCACGCAGGAAGCACATGTGGTGGGGCTCTTCCA,674,1030,742
GATTGTTATGTCCGGAAACCGCTTATCAGAGCCCTG,2870,1590,861
AGACGGTAGGCCAGGAAACCGCAGGCCCCTGCCGGG,925,10600,6110
GTTCAGCAGGAAGTGGATGTGGATGTGTGGTTGCCA,3230,1290,826
CATTTCAGTCCAGGATGTGGGTGCACACACCGCTTC,1610,1430,798
TATATGCACAGGAAGTCCCTTACAACCCACTCTGTT,3900,1130,869
GTGCTAGGACACAGGAAGCGATACCACAAAGAACAT,3200,1790,818
AACCATTACAGGATGTGAGATTCAAACCACTAACAG,2270,1180,849
GGCCTCGGCCACATCCGGGTTCCACCGCAGATTCGG,1850,6490,819
GATATGGCAGGAAGTAGGGCCTGGAAACCGCACGGC,3390,2000,954
CCACCCTCCGTCCGGCCGCGACCGCGAGGAGGAAGA,948,1130,841
CCTTTACGTTTTCCTGTTGCGGGTTCTATCGCTCTG,506,3260,1600
GCCCAGGGCGGCCGGAAGTTTGCGGGGCGGGGCGGA,8880,1480,754

Sequence,ETS1 binding intensity (ETS1),RUNX1 binding intensity (RUNX1 [1]),RUNX1 binding intensity (RUNX1 [2])
CCAGGCGGAAGCGGCCGGGAGTAGCGCTGCGGTTGG,631,1610,817
CCATGCACAACAGGATGTGGTTAGACAGTCAAAATT,6700,11900,875
GCTGATAGAACAGGATGTGGTAAAGAAGCAGGCCAA,5330,7890,824
TCAAGTTTGGTAACAGGATGTGGTAGGAGGAACACA,8320,1730,747
GCAAGGCAACAGGAAATTGTGGGGAAATTTTAAAAA,3930,1070,770
TGCTTCCCTTCCGTTCCGACAGCGAAAACCGCTGCC,532,2030,998
CAAGCCAGGAAGAGGGCCCTCACCAGAAACCGCACT,407,1150,907
CCCTCACCCCAGCTTTCCTGTGGTTAACCAAACCCC,518,9960,7290
GGCCTGTCACACACAGGAAGCGGTCACAGAAAAGCT,4530,2140,795
CACCGACCGGAAGGGCCCCAAGGATCCCCGCAGCAG,2130,1380,831
GCCATGGCCACTTCCTGCTTGTAACCACAGCCCAGA,4430,5520,1210
GGGTCGCGGCCTTCCGGCGAACGCGGTTACCGTGGA,555,1380,853
ACACCCCAGGAAGTGGCAGAGACCACAACAAGTCAG,704,1910,874
ATGCCTTCTTCCAGAGGATGTGGTCGCTACTAGTGG,1320,868,725
CCTGTTGATAAAACAGGATGTGGTAAAGAAGCTGGC,9030,10300,830
AGCCTACATCCTGCACTGCTTAACCACAGCCCGCCT,509,5470,1960
TTTCTGACACTCTCAGGATGTGGGTTTTCACACTGT,1190,1320,828
GAAGCTCCCCAAACAGGATGTGGTTAGGGAGAGGGG,8040,4090,879
AGGCTGTGTGAAGGATGTGGTCAGGCGGAGGCCAGG,604,1600,921
TGAGCACAGTATTTCCTGTGGTTTCTATTGCATTTC,1010,3540,1090
CCCCCACATCCTGTTTGGTTTGTGGGACACCTCAAC,2100,4080,849
CTCTCTGGGCGGAAGGAACGCGGTCACCCTGAGAAA,547,871,833
GATCTGTGCTCAGGATGTGGTGAGAGAATAAGGAAG,1210,1050,753
